High-throughput results: PubChem, National Center for Advancing Translational Sciences (NCATS)
G9a block: inhibitors of human histone lysine methyltransferase G9a. G9a H3K9 monomethylation, AlphaScreen, 2 h. hit rate 8.8% among 350,000. AID 504332. Potency, µM (titrated, usually from 102 µM), for inactives: at the highest dose activity, negative = inhibition, actives largely listed as inhibitors; also: % is scaled to controls: 0 for no effect and ±100 for the full control effect; nearly all actives have a fitted effect of over 75% in size
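Enzyme 20 nM + cpd, 15 min RT; add b-H3K9 pep 500 nM / SAM 20 uM; 2 h RT; anti-H3K9me1 Ab 0.5 ug/mL + SA donor / anti-rabbit acceptor beads 20 ug/mL each, 10 min; AlphaScreen read.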
GLS inh: glutaminase GLS (human) inhibition; AID 624170; hit rate 0.21% among 410,000; O94925; GLS enzymatic activity, qHTS titration; Potency, µM (series often up to 45.5 µM), without a hit: top-dose activity change, negative = inhibition, hits mostly inhibitors; also: % is scaled to controls: 0 for no effect and ±100 for the full control effect
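Read-out is an Amplex red fluorescence increase coupled through glutamate oxidase and HRP, measured before and after 30 min room-temperature incubation. hKGA is in 45 mM KH2PO4 (pH 8.2) with 0.02% Tween-20; glutamine added as 1mM solution.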
HP1b binding inh: blocks HP1-beta chromodomain binding to methylated histone tails | P83916 | AlphaScreen HP1-beta / biotin-H3K9me3 peptide binding | Potency, µM (top dose mostly 114 µM), for inactives: at the highest dose activity change, negative = inhibition, hits mostly inhibitors | hit rate 0.56% among 390,000; also: nearly all actives have a fitted effect of over 70% in size
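Compound inhibition of the preformed complex between 50 nM HP1-beta and 50 nM biotinylated H3K9me3 peptide was read by AlphaScreen. Buffer was PBS pH 7.4 with 0.01% Tween-20. Incubations ran 30 min at room temperature, with 10 ug/mL donor/acceptor beads.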
JMJD2A Tudor: inhibitors of human JMJD2A Tudor domain; O75164; hit rate 4.4% among 390,000; Potency, µM (highest dose often 114 µM), inactives show at the highest dose activity change, negative = inhibition, usual class: inhibitors; AID 504339; AlphaScreen JMJD2A-Tudor / H3K4me3 peptide binding; also: % is scaled to controls: 0 for no effect and ±100 for the full control effect; nearly all actives have a fitted effect of over 50% in size
Target sequence (O75164 whole entry, looked up, the tested form may be a part): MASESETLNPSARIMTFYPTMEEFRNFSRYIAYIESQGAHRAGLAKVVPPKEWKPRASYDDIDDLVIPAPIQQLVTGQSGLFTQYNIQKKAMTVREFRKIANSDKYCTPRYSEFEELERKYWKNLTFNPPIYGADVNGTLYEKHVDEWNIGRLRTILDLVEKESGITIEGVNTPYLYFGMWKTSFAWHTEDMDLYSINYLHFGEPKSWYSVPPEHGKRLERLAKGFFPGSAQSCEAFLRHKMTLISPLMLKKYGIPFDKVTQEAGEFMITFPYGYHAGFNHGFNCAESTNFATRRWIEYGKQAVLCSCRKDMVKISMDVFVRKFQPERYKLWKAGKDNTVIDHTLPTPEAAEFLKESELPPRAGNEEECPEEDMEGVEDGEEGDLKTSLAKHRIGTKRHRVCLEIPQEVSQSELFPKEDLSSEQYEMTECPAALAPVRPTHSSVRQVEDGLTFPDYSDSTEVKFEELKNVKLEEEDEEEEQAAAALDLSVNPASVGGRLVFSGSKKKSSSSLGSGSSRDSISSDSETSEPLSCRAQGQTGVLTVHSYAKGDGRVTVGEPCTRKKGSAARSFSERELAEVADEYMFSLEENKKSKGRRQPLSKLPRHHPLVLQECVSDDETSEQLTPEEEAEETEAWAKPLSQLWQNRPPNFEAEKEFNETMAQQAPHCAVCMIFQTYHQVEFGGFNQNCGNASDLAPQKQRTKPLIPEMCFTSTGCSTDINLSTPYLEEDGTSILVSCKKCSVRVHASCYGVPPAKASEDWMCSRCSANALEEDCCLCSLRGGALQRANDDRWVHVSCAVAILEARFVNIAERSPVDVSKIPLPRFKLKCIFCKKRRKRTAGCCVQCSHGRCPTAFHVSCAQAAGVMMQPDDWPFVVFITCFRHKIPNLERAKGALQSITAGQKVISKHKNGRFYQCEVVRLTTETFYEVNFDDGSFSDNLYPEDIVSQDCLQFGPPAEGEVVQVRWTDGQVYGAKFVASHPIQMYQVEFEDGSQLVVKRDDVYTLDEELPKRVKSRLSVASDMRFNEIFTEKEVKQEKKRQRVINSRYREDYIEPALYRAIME
BAZ2B inh: BAZ2B (human) inhibition; Potency, µM (series often up to 114 µM), for inactives: at the highest dose activity change, negative = inhibition, most hits filed as inhibitors; hit rate 4.4% among 360,000; AlphaScreen BAZ2B-H3K14Ac peptide displacement; also: % is scaled to controls: 0 for no effect and ±100 for the full control effect; nearly all actives have a fitted effect of over 60% in size
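BAZ2B 50 nM plus b-H3(5-23)K14Ac 50 nM, PBS pH 7.4/0.01% Tween-20, 30 min RT; compound added (max 110 uM), 30 min RT; streptavidin donor/Ni-chelate acceptor beads 10 ug/mL final, 20 min dark; AlphaScreen read.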
* = called active by the depositor; ? = inconclusive; nt = no result given; [ ] = remark or other dose. Shown are actives, neighbours in structure and some others; about 10% of the full set was active somewhere. Calls follow the shape of the dose curve; as a rule, active = well fitted curve in the direction sought with a large enough effect; inconclusive = small, poorly fitted or top-dose-only effect, or another doubt; inactive = no such curve, though single readings can be large; an effect the other way counts as inactive or inconclusive. Potency is read from the fitted curve at half-maximal effect.

SMILES | G9a block | GLS inh | HP1b binding inh | JMJD2A Tudor | BAZ2B inh
Cc1ccc(-c2ccc(/C=N/N3C(=O)C4C5C=CC(C6CC56)C4C3=O)o2)c([N+](=O)[O-])c1 (stereo not given) | 45µM* | 1% | -15% | -25%[57.1 µM] | ?
Nc1ccccc1SCC(=O)N1CCc2ccccc21 | 10%[12.7 µM] | 11% | 5% | -15% | -3%
N#C/C(=C(/O)C(Cl)(Cl)Cl)c1nc2ccccc2[nH]1 | 5% | 14% | 22%[57 µM] | 50µM* | -16%
O=C(CCC1COc2ccccc2O1)Nc1ncccc1O (stereo not given) | -5%[59 µM] | 29% | 8% | 50µM* | ?
CC(C)(C)c1ccc(-c2nnc(SCC(=O)NC3CCS(=O)(=O)C3)n2N)cc1 (stereo not given) | 20µM* | -12% | 9% | -24% | nt
COc1ccc(OCc2ccc(-c3nc(C#N)c(N4CCN(C)CC4)o3)o2)cc1 | 18µM* | 1% | ? | 56µM* | 32µM*
CNC(=O)c1c(O)c2cccc3c2n(c1=O)CCC3 | nt | 2% | 34% | ? | 6%
COC(=O)c1[nH]c(C)c(/C(O)=C2\C(=O)C(=O)N(CCN(C)C)C2c2ccc(C)o2)c1C (stereo not given) | 40µM* | 0% | 8% | 35µM* | -33%
O=C(NC1CCCCC1)N1CCCC(c2nc(-c3cccs3)no2)C1 (stereo not given) | 11% | 4% | 36% | -18%[11.4 µM] | 8%
C/C(=N\NC(=O)c1csc(C)c1C)c1ccco1 | 3%[59 µM] | 4% | 33% | -10% | -1%
CN(C)CCNS(=O)(=O)c1ccc(N2CCc3ccccc32)c([N+](=O)[O-])c1 | 50µM* | 21% | ? | ? | ?
C=CCNC(=S)N/N=C(\C)c1cc(OC)c(OC)c(OC)c1 | 76%[59 µM] | 17% | 10% | -21% | -30%
CC(=O)Nc1ccc2nc(NC(=O)C(Cl)(Cl)Cl)sc2c1 | 50µM* | -2% | 50% | -1% | -10%
Nc1nonc1C(=O)N/N=C/c1ccc(-c2ccc(Cl)c(C(=O)O)c2)o1 | 32µM* | 2% | 14% | -24% | 79µM*
Cc1cccc2cc(CN(Cc3ccc(F)cc3)C(=O)N3CCOCC3)c3nnnn3c12 | 16%[59 µM] | 7% | ? | ? | 6%
CCCn1cc(SCC(=O)NCc2ccco2)c2ccccc21 | 40µM* | -8% | 15% | -31% | ?
O=C(CSc1nc2ccccc2s1)NNC(=S)Nc1ccc(Br)cc1 | ? | -33% | 16% | -32% | 1%
COc1ccccc1-c1cc(N)n(S(=O)(=O)c2cccc3nsnc23)n1 | 50µM* | 0% | -41% | ? | ?
CCC(=O)Nc1ccc2c(c1)nc1n2CCN(CCOC)C1 | 32µM* | -13% | 63% | 1% | -14%
Clc1ccc(CNCCCSc2ncccn2)cc1Cl | 40µM* | -1% | 13% | -15% | -14%[57.1 µM]
CCOC(=O)c1cc(C#N)c(SCC(=O)c2cc(C#N)c(SC)nc2C)[nH]c1=O | 50µM* | 20% | 4% | 79µM* | -33%
COc1ccc(S(=O)(=O)N2CCN(CC(=O)NC(C)c3cccs3)CC2)cc1 (stereo not given) | nt | -5% | nt | nt | nt
Cc1ccc(Cn2nnc3c(=O)[nH]c(C(=O)NCc4ccco4)nc32)cc1 | ? | 1% | 20% | ? | -5%
Oc1ccc(N2CCN(CC(O)c3ccccc3)CC2)cc1 (stereo not given) | 8.9µM* | 19% | ? | 56µM* | -35%
N#CC1=C(N)Oc2cc(N)ccc2C1c1cccnc1 (stereo not given) | 6% | 8% | 17% | -12% | -2%
SMILES | G9a block | GLS inh | HP1b binding inh | JMJD2A Tudor | BAZ2B inh
COc1ccc(-n2nc(C(=O)NCC(=O)N3CCCC3)c3ccccc3c2=O)c(OC)c1 | 9%[59 µM] | 4% | -2% | -2% | 6%
COc1cc2c(C#CCCO)c(-c3ccsc3)oc(=O)c2cc1OC | nt | -1% | 37% | -22% | nt
COc1ccc(C(=O)N2CCN(C(=O)c3cc(OC)c(OC)c(OC)c3)CC2)cc1 | -14%[59 µM] | 1% | 6% | -11% | -19%
Cc1c(N(C)C)nc2ccccc2c1N | ? | 5% | 14µM* | 1µM* | 45µM*
CCOc1ccccc1C(=O)NC(C(=O)Nc1ccccc1N1CCOCC1)C(C)C (stereo not given) | -30% | 8% | 4% | -3% | -9%
COCCNC(=O)C(C)OC(=O)C1=Cc2ccccc2OC1 (stereo not given) | nt | 1% | 23% | -9% | 0%
O=C(Cn1c2ccc(F)cc2c2nc3n(c(=O)c21)CCS3)N1CCCC1 | -3% | 0% | 15% | -18% | 25%
c1cc2c3c(cccc3c1)NC1(CCCCCC1)N2 | 4.5µM* | 1% | -2% | -9%[57.1 µM] | -35%
CCC1Sc2ccc(S(=O)(=O)CCC(=O)Nc3ccccc3Br)cc2NC1=O (stereo not given) | 6%[59 µM] | -8% | 42% | -8% | -19%
CCOc1cc([N+](=O)[O-])cc(/C=N/NC(=O)c2c(-c3ccccc3)noc2C)c1O | ? | 11% | 20% | 79µM* | 22µM*
COC(=O)c1cc(C(=O)OC)n(Cc2ccc(C)cc2)c1C | 50µM* | ? | 26% | -17% | ?
CCOc1ccccc1NC(=O)CSc1nc(N)c(C#N)cc1C#N | ? | 7% | 30% | -13% | -26%
COc1cc(/C=C/C(=O)OCC(=O)NCc2ccco2)ccc1O | 40µM* | 4% | 8% | -11% | -17%
Cc1cccc(/C=N/n2c(-c3cc(-c4ccccc4)n[nH]3)n[nH]c2=S)c1 | 1.6µM* | -27% | ? | 79µM* | -39%
CCN1CCN(CC(O)COCC2COc3ccccc3O2)CC1 (stereo not given) | ? | -8% | 20% | -5% | -25%
O=C(COC(=O)c1ccccn1)Nc1ccc(S(=O)(=O)N2CCOCC2)cc1 | -8%[59 µM] | 15% | 25% | -16% | -5%
CCN(CCO)Cc1csc2c(Br)cccc12 | 5%[59 µM] | 7% | 12% | -14% | 11%
CCc1ccc(NC(=O)CSc2nc(NS(=O)(=O)c3ccccc3)cc(=O)[nH]2)cc1 | ? | -15% | 41% | -14% | 50µM*
C/C(=N/OC(=O)c1ccc(C)cc1)c1ccc(N2C(=O)C3CCCCC3C2=O)cc1 (stereo not given) | -27% | 15% | -11% | 40µM* | 10%
CC1CCc2sc(C(=O)Nc3ccc(N4CCOCC4)cc3)cc2C1 (stereo not given) | 32µM* | 10% | ? | ? | ?
COc1ccc(C)cc1NC(=O)CSc1ncc2c(n1)-c1ccc(Cl)cc1N(Cc1ccccc1)S2(=O)=O | -31%[59 µM] | 1% | -21% | -33% | 50µM*
